Assay results as given in publication PMC4336329 (PLoS ONE, 2015).
About 14,000 (4.5%) of roughly 310,000 compounds showed an effect of 50% or more. Effects have a minus sign here. This excerpt belongs to a sample that is enriched for strong results.

These compounds were tested against human ether-à-go-go-related gene (hERG) potassium channel (human, UniProt Q12809) (assay: primary screen, population patch clamp on CHO cells stably expressing hERG; higher = less effect of the substance).
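Further: peak tail current of the secondary pulse compared with the same well before compound.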

Sequence of human ether-à-go-go-related gene (hERG) potassium channel (Q12809 whole entry, looked up): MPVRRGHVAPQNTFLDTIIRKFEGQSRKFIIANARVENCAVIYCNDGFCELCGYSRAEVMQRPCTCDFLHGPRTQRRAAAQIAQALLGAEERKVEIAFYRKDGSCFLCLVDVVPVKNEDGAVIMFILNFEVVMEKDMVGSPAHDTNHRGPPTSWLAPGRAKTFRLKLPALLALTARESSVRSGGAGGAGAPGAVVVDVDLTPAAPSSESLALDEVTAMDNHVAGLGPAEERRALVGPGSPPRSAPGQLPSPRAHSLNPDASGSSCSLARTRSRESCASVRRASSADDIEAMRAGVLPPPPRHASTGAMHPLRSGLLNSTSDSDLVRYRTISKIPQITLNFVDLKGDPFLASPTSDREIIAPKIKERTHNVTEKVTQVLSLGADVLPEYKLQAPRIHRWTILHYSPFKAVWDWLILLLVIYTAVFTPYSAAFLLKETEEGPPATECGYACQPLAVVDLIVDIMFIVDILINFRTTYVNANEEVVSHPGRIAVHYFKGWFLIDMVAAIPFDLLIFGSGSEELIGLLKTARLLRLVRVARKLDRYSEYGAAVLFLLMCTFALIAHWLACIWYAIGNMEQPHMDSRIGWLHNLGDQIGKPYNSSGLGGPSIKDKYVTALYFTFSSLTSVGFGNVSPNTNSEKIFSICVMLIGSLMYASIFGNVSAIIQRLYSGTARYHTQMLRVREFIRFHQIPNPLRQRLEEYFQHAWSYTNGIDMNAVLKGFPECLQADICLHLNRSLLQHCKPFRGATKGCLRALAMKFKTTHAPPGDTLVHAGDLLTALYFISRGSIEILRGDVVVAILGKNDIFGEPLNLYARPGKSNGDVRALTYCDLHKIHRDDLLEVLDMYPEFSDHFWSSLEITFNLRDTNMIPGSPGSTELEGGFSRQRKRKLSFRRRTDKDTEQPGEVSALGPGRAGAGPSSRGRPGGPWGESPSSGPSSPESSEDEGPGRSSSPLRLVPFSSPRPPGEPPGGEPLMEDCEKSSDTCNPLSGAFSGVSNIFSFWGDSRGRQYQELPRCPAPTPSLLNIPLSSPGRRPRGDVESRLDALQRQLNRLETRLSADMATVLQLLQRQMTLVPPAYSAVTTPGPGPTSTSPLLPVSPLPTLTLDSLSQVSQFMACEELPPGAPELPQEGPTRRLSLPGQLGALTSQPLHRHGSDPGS

In order of rising “hERG current change (%, negative = inhibition) at 10uM” value:
1. CCN1CCN(C(CNS(=O)(=O)c2ccc(Cl)cc2)c2cccnc2)CC1 (centres unmarked)  -74.2%
2. CCOC(=O)C1(CC2CC2)CCN(Cc2ccc(OC)cc2F)CC1  -73.5%
3. COc1ccccc1N1CCN(Cc2ccc(SC)cc2)CC1.O=C(O)C(=O)O  -72.9%
4. COc1ccc(CN2CCN(c3cccc(C)c3C)CC2)cc1OC  -72%
5. COc1ccccc1N1CCN(Cc2ccc(Br)cc2)CC1.O=C(O)C(=O)O  -70.3%
6. CCN1CCN(C(CNS(=O)(=O)c2ccc(Cl)cc2)c2ccccc2)CC1 (centres unmarked)  -69.5%
7. CCOc1ccccc1N1CCN(Cc2ccc(OC)c(OC)c2)CC1  -69.2%
8. CCOC(=O)C1(CC2CCCCO2)CCN(Cc2nc(-c3cccs3)oc2C)CC1 (centres unmarked)  -67.6%
9. COc1ccc(CN2CCN(Cc3ccc4ccccc4c3)CC2)cc1OC.O=C(O)C(=O)O  -67%
10. CCN1CCN(C(CNS(=O)(=O)c2ccc(Br)cc2)c2cccnc2)CC1 (centres unmarked)  -65.8%
11. COc1ccc(CN2CCN(C(C)C(=O)NC(C)c3ccc(F)cc3)CC2)cc1F (centres unmarked)  -62%
12. COc1ccc(CN2CCN(C(C)C(=O)N(C)Cc3cccc(F)c3)CC2)cc1OC.O=C(O)C(=O)O (centres unmarked)  -61%
13. CCOC(=O)C1(CC2CCCCO2)CCN(S(=O)(=O)c2cc(C)cs2)CC1 (centres unmarked)  -59%
14. COc1ccc(CN2CCN(c3ccccc3OC)CC2)cc1OC.O=C(O)C(=O)O  -57.9%
15. CN1CCN(C(CNS(=O)(=O)c2ccc(Cl)cc2)c2cccnc2)CC1 (centres unmarked)  -55.6%
16. CCOC(=O)C1(CC2CCCCO2)CCN(Cc2ccc(OC)cc2F)CC1 (centres unmarked)  -54.8%
17. CSc1ccc(CN2CCN(c3ccccc3C)CC2)cc1.O=C(O)C(=O)O  -54.5%
18. CCOc1ccccc1N1CCN(Cc2ccc(OC)c(OC)c2OC)CC1  -51.9%
19. COc1cc(CN2CCN(c3cccc(C)c3C)CC2)cc(OC)c1O  -45.4%
20. CCOC(=O)C1(CC2CCCCO2)CCN(S(=O)(=O)c2ccc(OC)cc2)CC1 (centres unmarked)  -38.3%
21. COc1ccc(CN2C(=O)Cc3c2nc(N)c2c(N)nc(N4CCOCC4)c(C#N)c32)cc1  -36.8%
22. COc1ccccc1CN1CCN(Cc2ccc3ccccc3c2)CC1.O=C(O)C(=O)O  -36.7%
23. CCN1CCN(C(CNS(=O)(=O)c2ccc(C)cc2)c2cccnc2)CC1 (centres unmarked)  -35.9%
24. COc1ccccc1N1CCN(Cc2ccc(OC)c(OC)c2OC)CC1  -35.8%
25. CCN1CCN(C(CNS(=O)(=O)c2ccccc2)c2ccccc2)CC1 (centres unmarked)  -34.8%
26. N#CCCN1CCN(C(CNS(=O)(=O)c2ccc(Cl)cc2)c2ccccc2)CC1 (centres unmarked)  -34.2%
27. CCOC(=O)C1(CCOC)CCN(Cc2nc(-c3cccs3)oc2C)CC1  -30.8%
28. CCC(=O)Nc1cc(-c2cc3ccccc3oc2=O)ccc1OC  -29.6%
29. COc1ccccc1N1CCN(Cc2ccco2)CC1.O=C(O)C(=O)O  -26.4%
30. COc1ccc(CN2CCN(Cc3ccccc3F)CC2)cc1OC.O=C(O)C(=O)O  -22.6%
31. CCOC(=O)C1(CC2CC2)CCN(Cc2cnc(-c3ccc(OC)cc3)nc2)CC1  -21.9%
32. CCOC(=O)C1(CC2CCCCO2)CCN(Cc2nc3ccccc3nc2C)CC1 (centres unmarked)  -21.2%
33. O=C1C2C3C=CC(C3)C2C(=O)N1c1ccc(N2CCN(c3ccccn3)CC2)c([N+](=O)[O-])c1 (centres unmarked)  -18.6%
34. COc1cc(C)c(CN2CCN(C(C)C(=O)NC(C)c3ccccc3)CC2)cc1OC (centres unmarked)  -18.3%
35. CCOc1ccccc1N1CCN(Cc2cccc(OC)c2OC)CC1  -17%
36. O=C(NCC1OCCCN1S(=O)(=O)c1ccc(F)cc1)C(=O)NC1CCCC1 (centres unmarked)  -15.8%
37. CCCCCn1cnc2c(sc3nc4c(cc32)CSC(C)(C)C4)c1=O  -14.5%
38. COc1cc(CN2CCN(c3cccc(C)c3C)CC2)cc(Br)c1O  -12.6%
39. CC(C)Sc1ccc([N+](=O)[O-])cc1C(=O)Nc1ccncc1  -11.7%
40. CN(C)C(CNS(=O)(=O)c1ccc(Br)cc1)c1cccnc1 (centres unmarked)  -11.3%
41. CC1CCCCC1NC(=O)c1ccc(S(=O)(=O)NCC2CCCO2)cc1 (centres unmarked)  -10.7%
42. CCOc1cc(CN2CCCCC2)ccc1OC  -8.28%
43. Cc1ccccc1CN1CCN(Cc2ccccc2)CC1.O=C(O)C(=O)O  -7.72%
44. CN1CCN(C(CNS(=O)(=O)c2ccc(F)cc2)c2cccnc2)CC1 (centres unmarked)  -7.43%
45. COc1ccccc1N1CCN(Cc2ccccc2)CC1.O=C(O)C(=O)O  -7.21%
46. COc1cccc(CN2CCN(Cc3cccc(F)c3)CC2)c1.O=C(O)C(=O)O  -6.47%
47. CCOC(=O)C1(CC2CCCCO2)CCN(Cc2nccn2-c2ccc(OC)cc2)CC1 (centres unmarked)  -5.78%
48. C/C(CC(=O)Nc1ccc2c(c1)OCCO2)=N\NC(=O)c1ccc([N+](=O)[O-])cc1Cl  -5.37%
49. COc1ccccc1N1CCN(Cc2cccc(Br)c2)CC1.O=C(O)C(=O)O  -5.27%
50. CCOc1cc(CN2CCN(c3ncccn3)CC2)ccc1OC  -4.8%
51. Cc1cccc(Nc2ncnc3onc(-c4ccc(F)cc4)c23)c1C  -4.56%
52. O=C(c1ccc(S(=O)(=O)N2CCOCC2)cc1)N1CCc2ccccc2C1  -4.25%
53. Cc1cc(C(=O)Nc2ccc(F)cc2)c2ccccc2n1  -0.679%
54. Cc1ccccc1CN1CCCOCCS1(=O)=O  -0.4%
55. CC(Cc1cccs1)NC(=O)Nc1ccccc1 (centres unmarked)  0.115%
56. COc1ccc(CN2CCN(Cc3ccco3)CC2)cc1OC.O=C(O)C(=O)O  1.22%
57. Cc1ccccc1N1CCN(Cc2cccc(C(=O)O)c2)CC1.Cl  1.27%
58. C/C(=N\NC(=O)c1ccc(Cl)c(Cl)c1)c1cccc(NC(=O)C(C)C)c1  1.91%
59. N#Cc1ccc(Oc2cc(C(F)(F)F)nc(-c3ccccn3)n2)cc1  5.26%
60. CC(NC(=O)C(C)N1CCN(Cc2ccccc2)CC1)c1ccc(F)cc1 (centres unmarked)  5.35%
61. NC(=O)CC(NC(=O)c1ccccc1)c1ccc(NC2CCCC2)c([N+](=O)[O-])c1 (centres unmarked)  5.39%
62. CN(C)S(=O)(=O)c1ccc(C(=O)NCC(=O)N/N=C/c2ccccc2Cl)cc1  5.43%
63. COc1ccc(CN2CCN(C(=O)c3cccc(OC)c3OC)CC2)cc1OC.O=C(O)C(=O)O  5.63%
64. Cc1cc(C(=O)OCC(=O)c2ccc(Cl)c([N+](=O)[O-])c2)c2cccc(C)c2n1  6.36%
65. CCOC(=O)C1CCN(Cc2ccc(F)cc2F)CC1  6.65%
66. COc1ccc(CN2CCN(S(=O)(=O)c3ccc(F)cc3)CC2)cc1OC.O=C(O)C(=O)O  7.33%
67. O=C(N/N=C/c1cccnc1)c1ccc(NC(=O)c2ccc(F)cc2)cc1  8.2%
68. CS(=O)(=O)N(Cc1ccc(C(=O)NN=C2CCCC2)cc1)c1ccccc1  8.63%
69. O=C(O)c1ccc(C(=O)O)c(C(=O)c2ccc(NC(=O)c3ccccc3)cc2)c1  8.99%
70. CCOC(=O)C1(CC2CCCCO2)CCN(S(=O)(=O)c2ccc(C)s2)CC1 (centres unmarked)  9.12%
71. CCOC(=O)C1(CC2CCCCO2)CCN(S(=O)(=O)c2ccccc2)CC1 (centres unmarked)  9.64%
72. COc1cc2nc(C(C)(C)C)oc(=O)c2cc1OC  10.6%
73. O=C(O)CCCC(=O)NCc1ccccn1  11.1%
74. Cl.O=C(O)c1ccc2nc(CO)[nH]c2c1  11.2%
75. CC(C)S(=O)(=O)C1=NSC2=NC(=O)/C(=C\c3ccc(OC(=O)c4ccco4)cc3)C(=N)N21  12.8%
76. COc1ccc(OC(C)C(=O)Nc2ccccc2F)cc1 (centres unmarked)  13.1%
77. O=C(NNC(=S)NC(=O)c1cccs1)c1ccc(NC(=O)c2ccccc2)cc1  13.7%
78. COc1ccccc1N1CCN(Cc2ccc(C(=O)O)cc2)CC1  14.4%
79. Cc1ccc(NC(=O)Cn2c(-c3ccc(F)cc3)cnc2SCC(=O)Nc2c(C)cccc2C)cc1  16%
80. Cn1c2c(c(=O)n1-c1ccccc1)CSCC2  16.5%
81. O=C(CSc1ccccc1C(=O)O)NC1CCCCCCC1  17.6%
82. CN(C)C(CNS(=O)(=O)c1ccc(Cl)cc1)c1cccnc1 (centres unmarked)  18.2%
83. Cc1nnc(SCC(=O)Nc2nccs2)n(N)c1=O  19.4%
84. Nc1c(Cl)cc(-c2cn(CCC(=O)O)c(-c3ccc(Cl)nc3)n2)cc1Cl  20.4%
85. Oc1ccccc1CNc1nccs1  21.3%
86. CN(C)CCn1cnc2c1c(=O)[nH]c(=O)n2Cc1ccccc1.Cl  27.6%
